{
  "source": "ChEMBL document CHEMBL3988442",
  "about": "“University of Dundee, Small-Polar-MMV Screening Library” (2021)",
  "note": "In all, about 69,000 compounds went through this assay and about 950 (1.4%) showed an effect of 50% or more. What follows is part of a selection rich in strong results, with near analogues and random picks from the rest.",
  "data": [
    {"system": "Mycobacterium tuberculosis", "experiment": "Cornell M. t heat shock assay; also: in the data most compounds retested in dose-response had high values", "type": "functional, organism-based", "parameters": "dose or concentration left out as unconfirmed", "units": {"Percent Effect": "%"}, "values": [
      {"molecule": "COc1cccc(CN2CCCCC2c2n[nH]cc2-c2cc(C)no2)c1.Cl", "note": "(stereo not given)", "Percent Effect": 13.26},
      {"molecule": "Cc1ccc2c(n1)N(Cc1cccnc1)CCN(C(=O)C1CC1)C2.O=C(O)C(F)(F)F.O=C(O)C(F)(F)F", "Percent Effect": -27.88},
      {"molecule": "Cc1nc(Nc2cnccn2)cc(C2CCCN2)n1.Cl", "note": "(stereo not given)", "Percent Effect": -30.38},
      {"molecule": "CN(C)C(=O)N1CCC2(CCCN(CCOc3ccccc3)C2)C1.O=C(O)C(F)(F)F", "note": "(stereo not given)", "Percent Effect": -6.162},
      {"molecule": "CN1CCOCC2(CCCN(C(=O)c3cnccn3)C2)C1.O=C(O)C(F)(F)F", "note": "(stereo not given)", "Percent Effect": -11.83},
      {"molecule": "O=C(NCCc1ccccn1)C1(n2cnnn2)CCCCC1", "Percent Effect": -1.374},
      {"molecule": "Cc1nc(C)n(CC2CCCN2Cc2cn3ccsc3n2)n1", "note": "(stereo not given)", "Percent Effect": 52.44},
      {"molecule": "CNc1cc(C)nc(N2Cc3cnn(Cc4ccc(F)cc4)c3C2)n1", "Percent Effect": -20.76},
      {"molecule": "COc1ccc(OC)c([C@@H]2N[C@H](c3nccs3)Cc3ccsc32)c1", "Percent Effect": 6.308},
      {"molecule": "Cc1cc(C)c2[nH]c(C)c(CC(=O)N(C)CCN(C)C)c2c1.O=C(O)CC(O)(CC(=O)O)C(=O)O", "Percent Effect": -5.156},
      {"molecule": "COc1cccc(Nc2nc(-c3ccncc3)nc3c2CNCC3)c1.Cl", "Percent Effect": 9.794},
      {"molecule": "Cn1cc(-c2csc(N3CCCCCC3)n2)cn1", "Percent Effect": 70.2},
      {"molecule": "O=C1CCNc2ncc(-c3ccccc3Cl)cc2CN1C1CC1", "Percent Effect": 39.75},
      {"molecule": "Cc1cnn(CC2CN(CCCS(C)(=O)=O)CCO2)c1", "note": "(stereo not given)", "Percent Effect": 7.266},
      {"molecule": "COc1cc(CN2CC(=O)N(c3ccc(C)cc3)CC2C)cc(OC)c1", "note": "(stereo not given)", "Percent Effect": 23.62},
      {"molecule": "Cc1ccc2[nH]c(CN(C)Cc3n[nH]c4c3CCC4)nc2c1", "Percent Effect": 98.03},
      {"molecule": "CC(C)c1cc(N(C)Cc2cc(C3CC3)on2)n2nccc2n1", "Percent Effect": 41.46},
      {"molecule": "CC(C)C(C)NC(=O)c1ncn2c1CN(C)S(=O)(=O)c1ccccc1-2.O=C(O)C(F)(F)F", "note": "(stereo not given)", "Percent Effect": -5.107},
      {"molecule": "CCc1cn[nH]c1C1CCN(c2cc(C)c3cccc(OC)c3n2)CC1", "Percent Effect": 85.21},
      {"molecule": "CC(=O)N1N=C(c2ccccc2)OC1C(=O)NCCc1cccc(F)c1", "note": "(stereo not given)", "Percent Effect": 26},
      {"molecule": "Cc1cc(NC2CCN(Cc3ccccn3)CC2)n2nc(C)c(C)c2n1", "Percent Effect": 3.704},
      {"molecule": "COc1cccc(CN2C[C@@H]3COC[C@]3(COCc3ccccn3)C2)c1.O=C(O)C(F)(F)F.O=C(O)C(F)(F)F", "Percent Effect": -27.12},
      {"molecule": "Cc1ccsc1CN1CCc2nc3ccsc3c(=O)n2CC1.Cl", "Percent Effect": 3.746},
      {"molecule": "Cc1ccc(C)c(-n2cc(CN3CCOCC3)c(-c3ccccc3)n2)c1", "Percent Effect": 9.683},
      {"molecule": "CSc1ccc(CN2C[C@@H]3CC[C@@](O)(c4ccc(C)cn4)[C@@H]3C2)cc1", "Percent Effect": 28.36}
    ]}
  ]
}
